# PubChem BioAssay AID493191 (Broad Institute, 2011)
# Hit rate of the full screen: of about 1,300 compounds, about 330 (25%) were called active. How the calls were made is not given here. Only a sample is shown. Measured potencies and affinities stand elsewhere.
# Assay: growth inhibition of MALME3 cells – cell-based, CellTiter-Glo, cherry-picked, orthogonal assay for MITF inhibitor project, dose response (AID 493191)
# Conditions: MALME3 melanoma viability, CellTiter-Glo luminescence, 24 h; series mostly up to 35 µM
row,Structure (SMILES),outcome
1,O=C(Nc1ccccc1F)C(=O)Nc1cccc2ccccc12,inactive
2,Cc1ccc2oc(C(Cl)(Cl)Cl)cc(=O)c2c1,inactive
3,O=C(CSc1nnnn1-c1ccc(O)cc1)Nc1cccc(S(=O)(=O)N2CCCC2)c1,inactive
4,O=C(CCl)Nc1cccc(S(=O)(=O)NC2=NCCCCC2)c1,inactive
5,COc1cccc(N2CCN(C(=O)c3ccc(CS(=O)c4ccccc4Cl)o3)CC2)c1 (configuration not stated),inactive
6,CC1CCN(c2nc3ccc(C(=O)O)cc3s2)CC1,inactive
7,COc1ccc(C(=O)Nc2nc3ccc(OC)cc3s2)cc1,inactive
8,O=C(c1ccc(F)cc1)N1CCC(c2ccccc2)C1 (configuration not stated),inactive
9,CC(C)c1nnc(NC(=O)CCC2CCCCC2)s1,inactive
10,COc1ccc2oc(=O)c(C(=O)Nc3ccccc3C)cc2c1,inactive
11,c1ccc(OCc2nn3c(-c4ccccn4)nnc3s2)cc1,inactive
12,COc1ccc(-c2c[n+](CC(=O)OC3CC(C)CCC3C(C)C)c3n2CCC3)cc1 (configuration not stated),inactive
13,Cc1ccc(-c2c[n+](Cc3ccc(Cl)cc3)c3n2CCC3)cc1,inactive
14,COc1ccc(N/N=C/c2c(C(=O)O)ccc3ccccc23)cc1,inactive
15,Cc1ccc(COc2ccc(C)nc2[N+](=O)[O-])cc1,inactive
16,CCc1cc(C=NC2CCCCC2)c(O)s1,inactive
17,O=[N+]([O-])c1cc(Cl)cc(/C=N\Nc2ccccn2)c1O,inactive
18,COc1cc2c(c(OC)c1OC)-c1ccc(N(C)CC(OC)OC)c(=O)cc1[C@@H](NC(C)=O)CC2,inactive
19,Cc1cc(N2CCOCC2)ccc1/C=C\[N+](=O)[O-],inactive
20,O=C(Nc1ccc(Cl)cc1)C1C2CCCCC21 (configuration not stated),inactive
21,COc1ccc(C(=O)NC(=O)Nc2cc(C)ccn2)cc1,inactive
22,N/C(=N\OC(=O)c1ccccc1)c1ccccn1,inactive
23,COCc1cc(C)nc2sc(C(=O)Nc3cccc(OC)c3)c(N)c12,inactive
24,Cc1cccc2sc(N(CCCN(C)C)C(=O)c3nc4ccccc4s3)nc12,inactive

row,Structure (SMILES),outcome
1,O=[N+]([O-])c1c(NCCCO)cc(Sc2ccc(Cl)cc2)c2nonc12,inactive
2,CC(=O)OCCCNc1cc(Sc2ccc(Cl)cc2)c2nonc2c1[N+](=O)[O-],inactive
3,CCC(=O)OCCNc1cc(Sc2nc3ccccc3[nH]2)c2nonc2c1[N+](=O)[O-],inactive
4,O=C(Nc1ccccc1F)c1ccc2c(c1)OCO2,inactive
5,COc1cccc(-c2nnc3n2N=C(C(C)(C)C)CS3)c1,inactive
6,Cc1ccc(C2=NN(C(=O)CCl)C(c3cccs3)C2)o1 (configuration not stated),inactive
7,C=C1C(=O)C=C[C@]2(C)C[C@@H]3OC(=O)[C@](C)(O)[C@H]3C[C@@H]12,inactive
8,CNc1oc(/C=C/c2cccc(OC)c2)nc1C#N,inactive
9,CCCN1C(=O)c2ccc(C(=O)Nc3cc(C)ccc3O)cc2C1=O,inactive
10,NNC(=O)c1cc2ccccc2cc1O,inactive
11,CCn1c(=O)c(C(=O)NCc2ccccc2Cl)c(O)c2ccccc21,inactive
12,Cn1c(=O)c([N+](=O)[O-])c(-n2ccnc2)c2ccccc21,inactive
13,CCOc1cc(NC(=O)CCl)c(OCC)cc1NC(=O)CCl,inactive
14,COc1cc([N+](=O)[O-])cc(/C=N/NC(=O)c2ccc(NC(=O)c3ccc(C)cc3)cc2)c1O,inactive
15,O=C(O)c1cccc(NC(=S)N/N=C/c2ccccn2)c1,inactive
16,O=C(NC1CCCCC1)C(c1cccnc1)N(C(=O)CCl)c1ccc(F)cc1 (configuration not stated),inactive
17,COc1cc(CN2CCC(C(N)=O)CC2)ccc1OCc1ccccc1,inactive
18,COc1cc2c(cc1OC)C(C)N(S(=O)(=O)c1cnc(Cl)c(Cl)c1)CC2 (configuration not stated),inactive
19,Cc1cc(C)c(C#N)c(SCc2nnc(-c3ccccc3)o2)n1,inactive
20,O=C(NC1CCCCC1)c1cc2cc(Br)ccc2o1,inactive
21,COc1cc2c(c(OC)c1OC)-c1ccc(OC)c(=O)cc1C(NC(C)=O)CC2 (configuration not stated),inactive
22,O=C(C[n+]1cc(-c2ccc(F)cc2)n2c1CCC2)c1cccs1,inactive
23,Cc1nc(SCC(=O)Nc2ccc(CN3CCCC3)cc2)c2c(C)c(C)sc2n1,inactive
24,Cc1ccc2cc(NC(=O)Cc3ccccc3)ccc2n1,inactive

row,Structure (SMILES),outcome
1,Cc1cccc(OCC(=O)Nc2cccc(O)c2)c1,inactive
2,O=C(CCl)Nc1ccc(Sc2ccc(NC(=O)CCl)cc2)cc1,inactive
3,O=C(CCl)Nc1ccc(-c2ccccc2)cc1,inactive
4,COc1cccc(NC(=O)c2cc3ccccc3cc2OC)c1,inactive
5,COc1ccc(-c2cc(-c3ccc(OC)c(OC)c3)n[nH]2)c(O)c1,inactive
6,CCCOC(=O)c1ccc(NC(=O)C2CCCO2)cc1 (configuration not stated),inactive
7,CC1=NC(=O)C(N=Nc2cccc(C(=O)O)c2)N1c1ccccc1 (configuration not stated),inactive
8,Cc1ccc(-c2c[n+](Cc3ccc(Cl)c(Cl)c3)c3n2CCC3)cc1,inactive
9,Cc1oc(=O)c(NC(=O)c2ccccc2)cc1C(=O)c1ccccc1,inactive
10,Cc1cc(C)c2nc3nc(C)cc(C)c3c(N)c2c1,inactive
11,Cc1cc(C)c2c(N)c(C(=O)N/N=C/c3ccccc3)sc2n1,inactive
12,Cn1nnnc1Sc1ncnc2scc(-c3ccsc3)c12,inactive
13,Cn1nnnc1Sc1ncnc2scc(-c3ccc(F)cc3)c12,inactive
14,O=C(O)c1ccc(N/N=C/c2ccc(OC(=O)c3cccc(Cl)c3)cc2)cc1,inactive
15,COc1ccccc1N1CCN(/N=C/c2cccc(Cl)c2)CC1,inactive
16,CC(Oc1ccccc1)C(=O)Nc1nc(-c2ccccn2)cs1 (configuration not stated),inactive
17,O=C(Nc1nc(-c2ccccn2)cs1)c1ccccc1-n1cnnn1,inactive
18,COc1ccc(C(=O)/C=C/Nc2ccccn2)cc1,inactive
19,O=C(Nc1ccc2nn(-c3ccccc3)nc2c1)c1ccco1,inactive
20,Cc1cccc(NC(=O)c2ccc([N+](=O)[O-])o2)c1C,inactive
21,Cc1cc(C(=O)Nc2cccc(C(=O)O)c2)oc1C,inactive
22,Cc1nc2ccc(NC(=O)c3ccco3)cc2nc1C,inactive
23,COc1ccc(C(=O)Nc2ccc3c(c2)OCCO3)cc1Br,inactive
24,CC(C)[C@H](NC(=O)OC(C)(C)C)c1nnc(S(=O)(=O)Cc2c(F)cccc2Cl)o1,inactive

row,Structure (SMILES),outcome
1,CCOc1ccc(C(=O)N2CCc3ccccc32)cc1,inactive
2,N#C/C(=C\c1cccs1)C(=O)NCC1CCCO1 (configuration not stated),inactive
3,CN1CCN(CCCOc2ccc(-c3ccccc3)cc2)CC1,inactive
4,Cc1ccc2oc(=O)n(CCCOc3ccccc3)c2c1,inactive
5,CN(C)Cc1c(O)ccc2c1O/C(=C\C=C\c1ccccc1)C2=O,inactive
6,Cc1ccccc1OCc1nc2c3cnn(C)c3ncn2n1,inactive
7,CC(=O)NC1=C(N(C)C2CCS(=O)(=O)C2)C(=O)c2ccccc2C1=O (configuration not stated),inactive
8,CCCCC1C(=O)N(c2ccccc2)N(c2ccc(O)cc2)C1=O (configuration not stated),inactive
9,O=C(COc1ccc2c(c1)CCC2)N1CCc2ccccc21,inactive
10,O=C(Nc1ccccc1)NN(C(=O)CCl)c1ccccc1,inactive
11,O=C(CCl)N(c1ccccc1)C1CCS(=O)(=O)C1 (configuration not stated),inactive
12,CN(C)c1ccc(/C=N/N2CCN(c3ccccn3)CC2)cc1,inactive
13,Cc1ccc(NC(=O)C2CCN(S(=O)(=O)c3c(C)noc3/C=C/c3ccco3)CC2)nc1,inactive
14,CCN=c1scc(-c2ccco2)n1/N=C/c1ccc(O)cc1,inactive
15,NC(=O)C1CCN(C2=C(NS(=O)(=O)c3ccc(Br)cc3)C(=O)c3ccccc3C2=O)CC1,inactive
16,Cc1ccc(C(CNS(=O)(=O)c2ccc(Br)cc2)N2CCN(C)CC2)cc1 (configuration not stated),inactive
17,Cc1ccc(S(=O)(=O)Nc2cccc3cccnc23)cc1,inactive
18,O=C(/C=C/c1ccc2c(c1)OCCO2)c1ccccc1,inactive
19,O=C(NC1=NCCS1)c1ccc(Cl)c(Cl)c1,inactive
20,CC(C)c1ccc(C(=O)Nc2cccnc2)cc1,inactive
21,O=C(NCc1ccccc1)NC1(C(=O)Nc2ccc3c(c2)OCCO3)CCCCC1,inactive
22,COc1ccc(-n2cc(-c3ccc(C)cc3)[n+]3c2SCC3)cc1,inactive
23,COc1cc(SC)ccc1C(=O)Nc1nc(C)cs1,inactive
24,O=C(CSc1nc2ccccc2[nH]1)c1ccc2c(c1)OCO2,inactive

row,Structure (SMILES),outcome
1,O=C(Nc1ccc(Br)cc1)c1ccc2c(c1)OCO2,inactive
2,Cc1cccc(NC(=O)c2cnn(-c3ccccc3)c2C)c1C,inactive
3,CCc1nc2oc3ccc(C)cc3c(=O)c2cc1C(=O)OC,inactive
4,O=C(N/N=C/C(Cl)=C\c1ccccc1)c1cccs1,inactive
5,O=C(NCc1ccco1)c1nc2c(nnn2Cc2ccccc2Cl)c(=O)[nH]1,inactive
6,CCOc1ccc(N=C(C)C2=C(O)c3ccccc3C2=O)cc1,inactive
7,Nc1nnc(/C=C/c2ccccc2Cl)s1,inactive
8,O=C(NCC1CCCO1)c1cc(-c2ccc(Cl)cc2Cl)on1 (configuration not stated),inactive
9,CS/C(N)=N/N=C/c1ccc2c(c1)OCO2,inactive
10,CN(C)c1nc(-c2ccccn2)nnc1-c1ccccc1,inactive
11,O=C(/C=C/c1ccc(Cl)c([N+](=O)[O-])c1)c1ccc(O)cc1,inactive
12,O=C(c1ccc(S(=O)(=O)Cc2ccccc2Cl)c([N+](=O)[O-])c1)N1CCN(c2ccccn2)CC1,inactive
13,COc1ccc(/C=C2\SC(=S)N(CCCC(=O)NNC(=O)c3ccccc3O)C2=O)cc1,inactive
14,N#C/C(=C(/O)CCl)c1nc2ccccc2[nH]1,inactive
15,COc1ccc(O)c(/C=N/NC(=O)c2ccc(CSc3nc(C)cc(C)n3)cc2)c1,inactive
16,COc1nc(NC2CCCCC2)nc(NC(C)(C)C)n1,inactive
17,O=C(CCCc1ccccc1)Nc1cccc(C(=O)O)c1,inactive
18,CCOC(=O)c1[nH]cnc1N=Nc1c(O)ccc2ccccc12,inactive
19,O=C1N=C(N2CCOCC2)S/C1=C\C=C/c1ccccc1,inactive
20,Cc1nc(-c2ccccn2)sc1C(=O)Nc1ccc(F)cc1F,inactive
21,O=C(O)c1cc(N/N=C/C(Cl)=C/c2ccccc2)ccc1Cl,inactive
